# Laboratory results reported in PubChem BioAssay (NCI).
# This is part of a sample that, as a whole, favours compounds with a hit. Of some 79,000 tested, about 15% had one in any assay. Unmarked numbers belong to inactive results. Active and inactive are the calls of the source. Cut-off read from the data, not from the text of the source: active = growth inhibition above about 70%; inactive = the rest.
# Key:
# [1] = NCI Yeast Anticancer Drug Screen. Data for the rad50 strain (AID 155);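 note: 0% = growth of vehicle-only cultures of the same strain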; conditions: S. cerevisiae rad50 strain growth inhibition, active compounds read high; at 50.0 µM unless noted
# How it was run: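 Cells are treated with compound, grown, and their growth is then scored against vehicle-only cultures of the same repair-deficient yeast strain.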
# [2] = NCI Yeast Anticancer Drug Screen. Data for the mec2-1 strain (AID 157); conditions: S. cerevisiae mec2-1 strain, active compounds read high; at 50.0 µM unless noted
# How it was run: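 Strain: mec2-1 (DNA repair/cell cycle alteration). Compound exposure, then growth measured; inhibition expressed relative to vehicle.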
# [3] = NCI Yeast Anticancer Drug Screen. Data for the sgs1 mgt1 strain (AID 161);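 note: 0% = growth of cultures given vehicle only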; conditions: S. cerevisiae sgs1 mgt1 strain, active compounds read high; at 50.0 µM unless noted
# How it was run: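 Inhibition of yeast growth, normalised to vehicle-treated controls, is reported for a strain bearing genetic alterations in DNA damage repair.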
# [4] = NCI Yeast Anticancer Drug Screen. Data for the cln2 rad14 strain (AID 165);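 note: 0% = growth equal to vehicle treated cultures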; conditions: S. cerevisiae cln2 rad14 strain, active compounds read high; at 50.0 µM unless noted
# How it was run: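 Compounds are applied to the cln2 rad14 yeast strain, and growth is then compared with that of vehicle-treated cultures to give inhibition.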
# [5] = NCI Yeast Anticancer Drug Screen. Data for the bub3 strain (AID 167); conditions: S. cerevisiae bub3 mutant strain, active compounds read high; at 50.0 µM unless noted
# How it was run: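 Part of a panel of yeast mutants defective in DNA damage repair or cell cycle regulation. Each strain is grown with compound, and inhibition is calculated relative to solvent-treated cultures.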
# [6] = NCI Yeast Anticancer Drug Screen. Data for the mlh1 rad18 strain (AID 175); conditions: S. cerevisiae mlh1 rad18 strain growth inhibition, active compounds read high; at 50.0 µM unless noted
# How it was run: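 Read-out is yeast growth inhibition, calculated against vehicle-only controls. The compound was applied to a strain engineered with DNA damage repair alterations.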
SMILES,growth inhibition [1],growth inhibition [2],growth inhibition [3],growth inhibition [4],growth inhibition [5],growth inhibition [6]
CN(C)c1ccc(NC(=O)C(c2ccccc2)c2ccccc2)cc1,6.8%,-14.6%,0.4%,-23.8%,4.35%,-12.9%
O=Cc1ccc(N2CCOCC2)cc1,9.2%,-2.1%,-11.2%,-29.6%,-18.9%,1.95%
CC(=O)CC(=O)Nc1nc2ccccc2s1,-4.45%,2.65%,9.05%,-13.2%,-7.5%,15.2%
C=C(NC(=O)C(c1ccccc1)c1ccccc1)C(=O)O,21.6%,11.7%,-1.15%,-25.1%,-1.9%,17.4%
O=C(CCCn1ccnc1[N+](=O)[O-])NCCn1cnc([N+](=O)[O-])n1,7%,17.2%,-6.05%,-6.2%,-4.8%,-16.1%
Cc1cc(C)nc(/N=C(/N)Nc2ccc(S(=O)(=O)NC(=O)Nc3ccccc3)cc2)n1,21.5%,2.55%,5.8%,1.8%,0%,-4.2%
O=C1CCCc2ccc3c(c21)CC1(Cc2cc4c(cc2C1)CCCC4)C3,-22.6%,9.15%,34%,-13.9%,32.4%,-2.7%
COc1ccc2oc3cc(Cl)ccc3c(=O)c2c1,4.8%,0.85%,-8.85%,4.35%,30.4%,14.2%
CN(C(=O)Cc1ccccc1)n1cn[n+](CC(=O)OC(C)(C)C)c1,-3.65%,-13.6%,-12.4%,-8.35%,-24.6%,-23.6%
CCOc1cccc(C=N)c1O,35.8%,-0.55%,51.9%,36.4%,-1.75%,46.5%
O=C(O)c1c(O)cc(=O)oc1-c1ccc(Cl)cc1,10.8%,0.9%,3.75%,4%,10.4%,4.75%
CC1(C)N=C(N)N=C(N)N1c1ccc(N)cc1,1.7%,-3.8%,2.75%,-36.8%,-21.4%,7.8%
O=C(Cc1csc(-c2nc(CC(=O)NNc3ccccc3)cs2)n1)NNc1ccccc1,12.7%,-3.4%,-27.9%,-38.4%,2.75%,-12.6%
O=c1[nH]c(C(F)(F)F)c([N+](=O)[O-])c(=O)[nH]1,-40.9%,-22.4%,1.6%,-26.4%,-1.9%,-4.7%
[N-]=[N+]=C(C(=O)CN1CCCC1=O)S(=O)(=O)c1ccccc1,10.4%,-6.4%,-6.55%,9.1%,-2.85%,16.2%
CCN(Cc1ccccc1)c1nnnn1-c1ccccc1,-2.5%,-5.25%,8%,6.75%,12.1%,-10.6%
Cc1ccc(N=Nc2ccc(C)cc2NC(=O)c2cccc3ccccc23)cc1,-12.6%,-8%,-12.2%,-90.5%,-1.95%,-2.7%
Nc1ccc(N)c2c(O)c3ccccc3c(O)c12,5.2%,11.8%,12.9%,-1.8%,1.8%,22%
COCN(CCc1ccccc1)CCN(C)C,1.4%,5.1%,35%,7.2%,2.05%,16.5%
CC(=O)C(C)(CCN(C)C)c1ccccc1 (stereo unspecified),6.5%,4.4%,7.45%,-10.3%,6.55%,12.8%
CC(=O)Nc1ccccc1C(C#N)Cc1ccccc1 (stereo unspecified),13.3%,5.55%,14.1%,-32.4%,1.15%,8.95%

SMILES,growth inhibition [1],growth inhibition [2],growth inhibition [3],growth inhibition [4],growth inhibition [5],growth inhibition [6]
COc1ccc2c(c1)[n+](=O)c(C(=O)C/C(=N\NC(=O)C[N+](C)(C)C)C(=O)Nc1cc(Cl)ccc1Cl)c(C)n2O,-27.9%,-12.7%,-43.6%,9.3%,-23.1%,-23.4%
Fc1ccccc1-c1nn2c(C34CC5CC(CC(C5)C3)C4)nnc2s1,6.45%,-33.1%,-29.6%,-14.5%,-11.8%,-52%
Cc1ccc(N2C(=O)CC(NC3CCCCC3)C2=O)cc1 (stereo unspecified),-6.2%,-3%,-9.65%,-2.2%,-5.6%,-2.7%
O=C(O)COc1ccc(NC(=O)COc2ccc(Cl)c(Cl)c2)cc1,8.8%,-10%,-28.9%,-30.1%,2.75%,15.1%
Cc1ccccc1C(=O)c1cccc2cccc(C(=O)c3ccccc3C)c12,13%,0.75%,-10.8%,7.8%,10.8%,1.15%
Cc1cc(Cl)ccc1N=C1NC(=O)C(CC(=O)Nc2ccc([N+](=O)[O-])cc2[N+](=O)[O-])S1 (stereo unspecified),25.1%,-4%,12.1%,-58.9%,13%,33.1%
COC(=O)N1C=NC2C3(C)C(C)=C(C)C3(C)C21C (stereo unspecified),0.35%,-3.55%,-4.1%,-24.9%,-0.4%,-7.45%
Cc1ccc(-c2cc(-c3ccccc3)c(C#N)c(=O)n2C2OC(CO)C(O)C(O)C2O)cc1 (stereo unspecified),-6.55%,-0.3%,2.25%,28.1%,8.65%,2.95%
COc1ccc(N=N/C(=N/NC(=O)c2cc(Cl)ccc2C(=O)c2ccccc2)c2ccc(N(CCC#N)CCC#N)cc2C)cc1,3.2%,12.6%,-32.9%,12.5%,-11.9%,12.8%
O=C(Cc1nc2ccccc2o1)C(=O)Nc1ccccc1C(F)(F)F,-16.5%,-4.9%,-2.8%,7.2%,2.75%,17.6%
COc1ccc2c(CSc3ncnc4nc[nH]c34)cc(=O)oc2c1,12.4%,21.8%,13.1%,-14.7%,25.4%,34.9%
O=c1nc2c(c(-c3ccc(F)cc3)[nH]1)COC/C2=C\c1ccc(F)cc1,18.2%,11.3%,34.5%,21.1%,28.6%,33.2%
CN1c2ccccc2N(C)C23N(C)c4ccccc4N(C)C12N(C)c1ccccc1N3C (stereo unspecified),-33%,1.8%,-67.4%,18.7%,-22.1%,-20.9%
O=C(Nc1cc(Cl)c(Cl)cc1Cl)C(=O)C(C(=O)c1ccccc1)C1OC(=O)c2ccccc21 (stereo unspecified),-18.6%,-34.8%,-25.1%,-0.5%,-10.2%,-10.3%
CCCCCC(Br)C(Br)CC(Br)C(Br)CC(Br)C(Br)CCCCC(=O)O (stereo unspecified),11.2%,-5.8%,9.6%,-31.9%,-0.7%,22.6%
CCCC(=O)n1ccc2ccccc21,-14.8%,-37.6%,7.45%,13.4%,-12.9%,1.6%
CN(C)Cc1cc(-c2c(Cl)cccc2Cl)no1,-18.8%,-10.5%,-10.4%,4%,7.1%,-13.6%
COc1cccc(C)c1C(=O)O,-4.05%,1.7%,5.7%,-20.1%,-32%,-5.4%
Clc1cccc(C2SCc3nc4ccccc4n32)c1 (stereo unspecified),17%,-3.95%,46.1%,15.3%,5.9%,32.1%
CCCCCCCCCCCCC(=O)N1CCOCC1,99.5% (active),99.7% (active),99.8% (active),99.5% (active),99.6% (active),99.5% (active)
